Gli-Sufu antag = Gli-Sufu pathway antagonism; inhibition, % at 5 µM; Sufu-KO-LIGHT fibroblasts, Gli luciferase reporter luminescence; 340,000 tested, 0.74% active;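 active means inhibition above about 55%, limit read from the data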;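 further: 0% = DMSO-treated cells and 100% = wells with medium but no cells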
SMARCA2 activ = SMARCA2 function activation, primary screen; MG213 cells, MMTV-luciferase reporter, dexamethasone, overnight; activation, % at 9.1 µM; 370,000 tested, 1% active; in the data active means activation above about 7.8%;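 further: 0% = vehicle wells and 100% = reference activator wells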
H9c2 protect = protects H9c2 cardiomyocytes from peroxide injury | H2O2 injury protection, ATPLite, 2 h | protection from H2O2 cell death, % at 20 µM | 360,000 tested, 0.63% active;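 active means compounds giving at least 50% protection of heart cells from peroxide-induced death in the single-dose screen, raw or plate-pattern-corrected value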;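 further: 0% = DMSO wells with peroxide and 100% = DMSO wells without peroxide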
COUP-TFII inh = blocks human COUP-TFII nuclear receptor; P24468; HEK293T NGFI-A luciferase reporter, luminescence; inhibition, % at 8.6 µM; 370,000 tested, 0.7% active; AID 686940;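 active means inhibition above a per-plate cutoff, mean inhibition of test wells between control levels plus 3 SD, cut at about 38% in these data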;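 further: cells cotransfected with COUP-TFII expression vector driving the NGFI-A reporter; 0% = median of COUP-TF2 test wells and 100% = reporter-only cells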
GAA850 FXN act = increases GAA850 frataxin promoter reporter activity | HEK293 lucGAA850 FXN promoter luciferase reporter, 24 h; percent of 10 µM SAHA response | activation, % at 6 µM | 360,000 tested, 0.56% active | AID 540364;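 active means activation above the average of all compounds screened plus 3 SD, cutoff fixed separately per campaign, cut at about 7.5% in these data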;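 further: 0% = DMSO wells and 100% = 10 µM SAHA wells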
GalR3 antagonist = blocks the human galanin receptor 3. O60755. HEK293 GalR3-CNG cAMP membrane potential fluorescence; galR3 body fused to GalR1 C-terminus. inhibition, % at 3 µM. 360,000 tested, 0.44% active;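 active means inhibition above the screen-wide average plus 3 SD, cut at about 13% in these data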;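 further: forskolin and galanin both at EC90 stimulate the cells; cAMP rise reported by CNG channel membrane potential dye signal; 0% = forskolin plus galanin with DMSO and 100% = forskolin alone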
Target sequence (O60755 1-299 limits assumed): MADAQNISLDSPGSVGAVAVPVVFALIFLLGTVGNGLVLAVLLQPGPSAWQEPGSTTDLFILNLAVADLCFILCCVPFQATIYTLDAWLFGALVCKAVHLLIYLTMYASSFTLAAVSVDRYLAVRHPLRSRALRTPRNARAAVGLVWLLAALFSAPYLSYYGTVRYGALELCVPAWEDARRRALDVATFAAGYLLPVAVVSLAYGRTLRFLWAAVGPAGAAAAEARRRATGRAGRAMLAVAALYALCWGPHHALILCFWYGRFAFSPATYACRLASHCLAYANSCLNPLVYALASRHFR
The depositor's hits bear a star; . = not tested or not shown. An excerpt weighted towards active compounds, which were near 3.4% of everything screened.

SMILES	Gli-Sufu antag	SMARCA2 activ	H9c2 protect	COUP-TFII inh	GAA850 FXN act	GalR3 antagonist
CC1CCN(C(=O)c2ccc(N3CCOCC3)c([N+](=O)[O-])c2)CC1	4	-4	2	-20	-1	3
COC(=O)CCC1NC(=O)C(Cc2c[nH]c3ccccc23)NC(=O)C2CC(=O)OC(C)C(NC(=O)C(C)NC(=O)C3CCCN3C(=O)C3CCCN3C(=O)C(C)NC(C)=O)C(=O)NC(CC(C)C)C(=O)NC(CCCCNC(=O)CCC(C(=O)NC(Cc3ccc(O)cc3)C(=O)O)NC1=O)C(=O)NC(Cc1c[nH]c3ccccc13)C(=O)N1CCCC1C(=O)NC(CO)C(=O)N2 (stereo not drawn)	.	-6	.	25	.	.
CCn1c(C)cc(C(=O)COC(=O)c2ccccc2[N+](=O)[O-])c1C	87*	.	-25	.	-13	.
CCOC(=O)[C@@]12CCC3=C1N(CCC3)C(=O)[C@H](CC(=O)NCc1ccc(C)o1)C2	.	-1	.	14	.	.
Cc1cc2ccccc2c(=O)[nH]1	-5	-2	57*	-10	1	-1
O=C(Nc1cc(S(=O)(=O)N2CCOCC2)ccc1N1CCCCC1)c1cc(-c2ccccn2)nc2ccccc12	25	-1	64*	-4	1	1
CCC(=O)N1CCN(c2ccccc2NC(=O)c2ccc(-c3cccc([N+](=O)[O-])c3)o2)CC1	32	-2	107*	-1	-5	-1
CCNC(=O)C1(C)CCCN(C(=O)c2oc3ccccc3c2C)C1 (stereo not drawn)	.	-6	-3	-19	1	-5
CC(=O)Nc1ccc(NC2=Nc3ccccc3N3C2=Nc2c(c(C)nn2-c2ccccc2)C3c2ccccc2)cc1 (stereo not drawn)	60*	2	-20	0	0	-1
O=C(Nc1nc(-c2ccccn2)cs1)c1ccc(F)c(S(=O)(=O)N2CCOCC2)c1	48	-2	65*	-4	-3	-4
CCOC(=O)c1sc(NC(=O)c2ccco2)nc1-c1ccccc1	48	7.9*	7	7	0	-4
CN(C)c1cc(O)c(C(=S)Nc2ccccc2)c(N(C)C)c1	-9	2	-5	-7	3	0
COc1ccc2c(c1)CN1CN(Cc3ccccc3)S(=O)(=O)CC21 (stereo not drawn)	.	-2	.	4	.	.
COC(=O)C1CN(Cc2cn(CCOC(C)=O)nn2)CCS(=O)(=O)N1Cc1ccc(OC)cc1 (stereo not drawn)	.	2	.	-9	.	.
COc1ccc(OC)c(Nc2c3ccccc3nc3ccccc23)c1	30	-1	-17	16	-4	-11
COc1ccc(N=Cc2cc(Cc3ccccc3Cl)cc([N+](=O)[O-])c2O)cc1OC	-6	.	76*	.	2	.
CC(=O)Nc1ccc2c(c1)[nH]c(=O)c1ccccc12	7	1	75*	-24	1	-6
COc1cc2c(C(=O)NCc3ccccn3)cn(CC(C)C)c(=O)c2cc1OC	1	-2	54*	-2	2	-1
O=C(COC(=O)c1ccc([N+](=O)[O-])o1)Nc1ccc(N2CCOCC2)cc1	-10	2	52*	-2	0	-3
Cc1cccc(OCCn2nc(C(=O)O)c3ccccc3c2=O)c1	0	0	73*	14	4	5
CC1CCN(c2ccc(NC(=S)NC(=O)c3ccc(-c4cccc([N+](=O)[O-])c4)o3)cc2)CC1	14	-2	0	-6	3	-3
CCCCCCCCN1C(=O)[C@H](CC(=O)NCCCCc2ccccc2)C[C@@]2(C(=O)OC)CC(C)(C)CC=C12	.	1	.	4	.	-8
C=CC[C@@H](CC(=O)N[C@@H](CO)Cc1ccccc1)C(=O)NC[C@H](OC(=O)[C@@H](CC=C)Cc1ccc(F)cc1)c1ccccc1	-3	1	32	-9	-3	-2
CCc1ccc(N2C=C(C(=O)OC)C(c3cccc4ccccc34)C(C#N)=C2N)cc1 (stereo not drawn)	.	-2	.	-67	.	-5
c1ccc(-c2nnc(-c3ccccn3)nc2NC2CCCCC2)cc1	91*	4	36	-2	-12	-8
SMILES	Gli-Sufu antag	SMARCA2 activ	H9c2 protect	COUP-TFII inh	GAA850 FXN act	GalR3 antagonist
COc1ccc(-c2oc3ncnc(NCCN4CCOCC4)c3c2-c2ccc(OC)cc2)cc1	16	.	75*	.	2	.
CC(C(=O)NC1CCCCC1)N1C(=O)C2C3C=CC(C3)C2C1=O (stereo not drawn)	4	1	2	1	0	0
COc1ccc(OC)c(S(=O)(=O)n2ccnc2C(C)C)c1	10	0	3	8	1	-11
CSc1nc2ncc3c(n2n1)CC1c2ccccc2CCN1C3=O (stereo not drawn)	7	1	59*	12	-3	0
CCOC(=O)[C@]12CCCC=C1N(CCCOC)C(=O)[C@@H]2CC(=O)NCCCCc1ccccc1	.	-2	.	0	.	.
O=C(CCCc1nc2ccccc2s1)NC(c1ccccc1)c1ccccc1	46	7.9*	-7	-3	1	0
COC(=O)[C@]12C[C@H](CC(=O)NCc3cccs3)C(=O)N(CCc3ccc(OC)c(OC)c3)C1=C[C@H](C1CCCC1)O[C@@H]2C	.	-1	.	-3	.	.
Cn1c2c(c(=O)n(C)c1=O)C(C(F)(F)F)(C(F)(F)F)N=C(c1ccc(Cl)cc1)N2	88*	.	-17	.	-14	.
COc1cccc(NC(=O)CSCc2cc(=O)n3ccsc3n2)c1	-9	.	0	.	0	.
O=C(CCc1nc2ccccc2c(=O)[nH]1)N1CCN(S(=O)(=O)c2cccc(F)c2)CC1	6	2	52*	5	1	5
COc1ccc(-c2oc3ccccc3c(=O)c2OC(C)=O)cc1	-4	2	46	3	7	-4
COc1cc(C)c(S(=O)(=O)NCc2cccnc2)cc1C	0	1	-2	-14	2	-3
Cc1cc(=O)oc2cc(NC(=O)c3ccccc3C(=O)O)ccc12	6	3	-3	-14	2	-9
Cc1cc(C(=O)N/N=C\c2cc(C(C)(C)C)ccc2O)n[nH]1	6	.	62*	.	-2	.
CC(C)Cc1nc2oc3c(NCC4CCCO4)ncnc3c2c2c1CCC2 (stereo not drawn)	13	-1	73*	-26	4	-3
COC(=O)N1C(=O)[C@](c2ccccc2)(C2CCCCC2)N1C(=O)OC	7	1	56*	-20	-2	10
COc1ccc(/C=N/NC(=O)c2ccc(COc3cccc4cccnc34)cc2)cc1O	-39	3	45	-10	2	-3
COc1cc(/C=N/O)ccc1Oc1ccc([N+](=O)[O-])cc1[N+](=O)[O-]	-23	-1	-13	9	4	-3
O=C(Nc1cccc(Cl)c1)c1nc[nH]c1C(=O)NCCCCNC(=O)c1[nH]cnc1C(=O)Nc1cccc(Cl)c1	5	1	74*	-16	1	-3
COc1ccccc1OCC(=O)Nc1sc2c(c1C(N)=O)CCC2	-28	0	-2	-20	2	-6
COc1ccccc1OCC(=O)N/N=C/c1cccc2cccnc12	-4	-2	65*	-10	1	-1
Nc1ccc(-c2ccc(N)c(C(=O)O)c2)cc1C(=O)O	-1	-1	-1	-4	1	0
